An excerpt weighted towards active compounds, which were near 15% of everything screened.
Pf growth 96h – Primary qHTS for delayed death inhibitors of the malarial parasite plastid, 96 hour incubation; AID 504834, 2011; Potency, µM (series often up to 28.7 µM), for inactives: at the highest dose activity change, negative = inhibition, actives largely listed as inhibitors; 320,000 tested, 6.9% active; P. falciparum luciferase reporter growth, 96 h; also: potency is read from the fitted curve at half-maximal effect; % is scaled to controls: 0 for no effect and ±100 for the full control effect
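Parasite growth measured via integrated firefly luciferase reporter in P. falciparum. Infected erythrocytes at 2% hematocrit, 0.05% parasitemia final were treated 96 hours at 37 C under 5% CO2, and luminescence was read.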
SARS PLpro yeast – qHTS of Yeast-based Assay for SARS-CoV PLP; S. cerevisiae expressing SARS-CoV PLpro, growth rescue; Potency, µM (series often up to 32.9 µM), inactives show at the highest dose activity, positive = growth rescue, actives largely listed as activators; 330,000 tested, 0.19% active; AID 485353, 2010; calls by dose curve; also: potency is read from the fitted curve at half-maximal effect; 0% is about no effect; nearly all actives have a fitted effect of over 55% in size
Sm TGR block – qHTS Assay for the Inhibitors of Schistosoma Mansoni Peroxiredoxins | purified TGR, DTNB reduction, TNB absorbance 405 nm | Potency, µM (top dose mostly 114 µM), inactives show top-dose activity change, negative = inhibition, actives largely listed as inhibitors | 360,000 tested, 3% active; also: potency is read from the fitted curve at half-maximal effect; % is scaled to controls: 0 for no effect and ±100 for the full control effect; nearly all actives have a fitted effect of over 60% in size
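TGR 20 nM + NADPH 100 uM (dispensed conc.), cpd preinc 15 min RT; start with NADPH (500 uM addition) then DTNB (15 mM addition). Kinetic TNB absorbance, 405 nm filter. Four-parameter Hill fit across titration.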
HCMV antiviral – qHTS Assay for inhibitors of the human cytomegalovirus (HCMV); HFF cells, HCMV-luciferase reporter, 72 h; active compounds read low; activity change, negative = inhibition, % at 57.5 µM; 410,000 tested, 4.5% active; AID 1259415, 2018; in the data active = activity change below about -60%; inconclusive = no clear call, values can overlap the other calls; inactive = above about -39%; also: % is scaled to controls: 0 for no effect and ±100 for the full control effect
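HFF cells seeded 16 h at 37C, treated with compounds, infected with luciferase-reporter HCMV at MOI 1 PFU/cell; luciferase read at 72 h post infection, normalized to buffer-only and Salinomycin controls.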
Pf growth 48h – Primary qHTS for delayed death inhibitors of the malarial parasite plastid, 48 hour incubation. P. falciparum luciferase growth in erythrocytes, 48 h. Potency, µM (top dose mostly 28.7 µM), for the others: at the highest dose activity change, negative = inhibition, usual class: inhibitors. 310,000 tested, 5.9% active; also: potency is read from the fitted curve at half-maximal effect; % is scaled to controls: 0 for no effect and ±100 for the full control effect
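Compounds are pin-transferred into medium, infected erythrocytes (2% hematocrit, 0.1% parasitemia final) are added, and plates sit one parasite generation at 37 C in 5% CO2. Detection reagent is then added and luminescence measured.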
HCV inhibitor – qHTS Assay for Inhibitors of Hepatitis C Virus (HCV); Huh7.5.1 HCVcc-Cre infection, luciferase reporter, 44 h; Potency, µM (series often up to 41.8 µM), for the others: at the highest dose activity change, negative = inhibition, usual class: inhibitors; 340,000 tested, 3.4% active; also: potency is read from the fitted curve at half-maximal effect; % is scaled to controls: 0 for no effect and ±100 for the full control effect
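Infectious HCV cell culture screen: compound-treated cells (1,000/well, pre-plated 4 h) are infected with HCVcc-Cre at roughly 0.5 moi and grown 44 h. Infection is quantified by luciferase signal after 15 min substrate incubation at room temperature.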
Numbers without * were called inactive; u = inconclusive; x = not tested or not shown; [ ] = dose if it differs, or a comment. Unless noted, calls follow the shape of the dose curve; as a rule, active = well fitted curve in the direction sought with a large enough effect; inconclusive = small, poorly fitted or top-dose-only effect, or another doubt; inactive = no such curve, though single readings can be large; an effect the other way counts as inactive or inconclusive.

SMILES	Pf growth 96h	SARS PLpro yeast	Sm TGR block	HCMV antiviral	Pf growth 48h	HCV inhibitor
COc1cccc(C2c3[nH]c4ccccc4c3C[C@H]3C(=O)N(c4ccccc4C(=O)N4CCCC4C(=O)O)C(=O)N23)c1 (stereo partly specified)	u	9%	-2%	-17	u	11%
O=c1[nH]cn[nH]1	0%	1%	-4%	-7	62%	0.56µM*
O=C(C1CC(=O)N(c2ccc(F)cc2)C1)N1CCC(c2nc3ccccc3[nH]2)CC1 (stereo unspecified)	8.3µM*	2%	-4%	-21	u	8%
COCCn1c(=O)[nH]c2cc(C(=O)NCCN3CCN(c4ccccc4F)CC3)ccc2c1=O	u	-1%	0%	36	16%	-8%
CCn1c2ccccc2c2cc(NC(=O)CSc3nnc(-c4cccc(OC)c4)n3N)ccc21	u	7%	-13%	-32	u	8.9µM*
CCOc1ccccc1N1CCN(C(=O)c2ccccc2OCc2c(C)noc2C)CC1	u	2%	-13%	41	u	-1%
N#Cc1c(NC(=O)c2ccc([N+](=O)[O-])o2)sc2c1CCC2	52%	-15%	35µM*	u	76%	-2%
COCCc1nn2c(=O)cc(COC(=O)c3ccc(Br)cc3)nc2s1	x	x	89µM*	17	x	x
Cc1cc(C)cc(C(=O)N(Cc2ccco2)c2c(N)n(Cc3ccccc3)c(=O)[nH]c2=O)c1	u	-3%	1%	-3	u	24%
Cn1cccc1-c1cc2n(n1)CCC(=O)N2CC(=O)Nc1ccc(F)cc1Cl	x	x	-11%	14	x	x
CC(C)NC(=O)Nc1ccc(Br)cc1Cl	u	-4%	20%	-61*	25%	u
NC(=O)CC(NC(=O)c1ccccc1)c1ccc(NC2CCCCC2)c([N+](=O)[O-])c1 (stereo unspecified)	u	1%	8%	-27	-8%	16%
COc1cc(C2c3cc4c(cc3CC3COC(=O)C32)OCO4)cc(OC)c1OC (stereo unspecified)	x	5%	x	1	x	u
CC1(C(=O)NS(=O)(=O)C2CC2)CCCN(C(=O)c2cccs2)C1 (stereo unspecified)	x	x	x	-61*	x	x
N#Cc1nc(-c2ccc(F)cc2)oc1N1CCCCC1	-7%	-4%	6%	-22	0%[0.00184 µM]	-12%
CCOC(=O)c1ccc(NC(=O)CCCc2nc(-c3ccccc3Cl)no2)cc1	x	x	3%	-30	x	x
c1ccc(CC2CCN(c3nc4ccccc4n4nnnc34)CC2)cc1	u	0%	5%	-102*	-5%	-3%
O=[N+]([O-])c1ccccc1CNCCCCCO	64%	-7%	50µM*	-11	-22%	20%
Cc1ccc(N(CC(O)CN(C)C)S(=O)(=O)c2ccccc2)cc1 (stereo unspecified)	u	8%	6%	24	8%	3%
COc1ccc(S(=O)(=O)N2CCC(C(=O)N[C@H](C(=O)NC3CCCC3)C(C)C)CC2)cc1	-2%	-2%	89µM*	-22	0%	13%
O=C(NCC1OCCCN1S(=O)(=O)c1cc(F)ccc1F)C(=O)NC1CCCCC1 (stereo unspecified)	13%	6%	6%	27	4%	12%
Cc1ccccc1Cc1c(C)nc2c(C(=O)NCc3ccco3)cnn2c1C	-13%	-8%	22µM*	9	u	u
COc1ccc(C2C(C#N)=C(N)Oc3c2ccc2cccnc32)cc1OC (stereo unspecified)	u	9%	x	-101*	u	-17%
COc1ccc(C2C3=C(CC(C)(C)CC3=O)N(C)C3=C2C(=O)CC(C)(C)C3)cc1OC	13µM*	9%	u	-24	16%	9%
Cc1ccc(-c2nnc(SCC(=O)N/N=C/c3ccc(C(=O)O)cc3)n2C2CCCCC2)cc1	1%	2%	-3%	-23	-1%	7%
CCc1nc2ccc(C(=O)NCc3ccc(OC)cc3)cn2c1N(C)C(=O)Cc1ccccc1	x	x	x	-30	x	x

Screens from PubChem BioAssay.
